A short description of experiment [1]: growth inhibition of DIPG glioma cells, dose response, cell-based, SU-DIPG-XVII, MIPE5.0, CellTiter-Glo, qHTS (AID 1347060; cut-off not given, nearly all actives have AC50 up to about 26 µM;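 for AC50: cells exposed to compound for 48 hours before viability readout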). The note with it: SU-DIPG-XVII viability, CellTiter-Glo ATP luminescence.
A short description of experiment [2]: growth inhibition of DIPG glioma cells, dose response, cell-based, SU-DIPG-XIII, MIPE4.0, CellTiter-Glo, qHTS (AID 1347061; cut-off not given, nearly all actives have AC50 up to about 37 µM;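 note: cells exposed to compound for 48 hours before readout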). The note with it: SU-DIPG-XIII viability, CellTiter-Glo ATP luminescence. In general terms: ATP-based viability assays read luminescence as a measure of living cells.
Experiment [3] in a line: growth inhibition of DIPG glioma cells, dose response, cell-based, SU-DIPG-IV, MIPE4.0, CellTiter-Glo, qHTS (AID 1347063; cut-off not given, nearly all actives have AC50 up to about 30 µM;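 note: compound exposure lasted 48 hours before the viability readout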). The conditions noted are these: SU-DIPG-IV viability, CellTiter-Glo ATP luminescence.
Experiment [4] can be described thus: growth inhibition of DIPG glioma cells, dose response, cell-based, SU-DIPG-XIII, MIPE5.0, CellTiter-Glo, qHTS (AID 1347064; cut-off not given, nearly all actives have AC50 up to about 23 µM;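 note: cells exposed to compound for 48 hours before the viability read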). The conditions noted are these: SU-DIPG-XIII viability, CellTiter-Glo ATP luminescence.
The nature of experiment [5]: viability loss in pontine glioma line – cell-based, SU-DIPG-XXV, MIPE5.0, CellTiter-Glo, qHTS, dose response (AID 1347065; cut-off not given, nearly all actives have AC50 up to about 26 µM;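 note: cells exposed to compound for 48 hours before ATP readout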). The conditions noted are these: CellTiter-Glo ATP luminescence.
A short description of experiment [6]: SU-DIPG-XXV glioma cell viability, MIPE5.0 library, qHTS (AID 1347068; cut-off not given, nearly all actives have IC50 up to about 30 µM;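 for IC50: cells exposed to compound for 48 hours before viability readout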).
The nature of experiment [7]: sensitizers of A549 cells to miR-34 induction, primary screen, imaging, A549 dox-inducible miR-34, nuclei and caspase counts (AID 1347080;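 active = compounds whose cell count with miR-34 switched on is under 0.7 times the count with it off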). The conditions noted are these: A549 miR-34 inducible, Hoechst nuclei count, 48 h.
A short description of experiment [8]: modifiers of HSF1 nuclear foci, imaging, Selleck Cancer Library (AID 1347162; in the data active = plate-normalised HSF1 focus index below about 0.46). The conditions noted are these: human cells, at 10 µM; SSMD: measured here: HSF1 foci SSMD mean; cell count: measured here: cell number; plate-normalised HSF1 focus index: stronger effect = lower value.
Experiment [9] can be described thus: survival rescue of mitochondrial mutant cells in low glucose, primary screen, MELAS cybrids, Rieske KO mouse fibroblasts, CellTiter-Glo (AID 1508586;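 active = mean z-score across replicates of 1.96 or higher in either the MELAS or the Rieske mutant cell line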;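 note: z relative to plate mean and SD of compound and empty wells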).
Experiment [10] in a line: ovarian cancer cell viability with rucaparib, profiling panel, oncology-focused library, rucaparib conditional (AID 1508598). The note with it: patient-derived ovarian cancer cells, CellTiter-Glo viability, 144 h, stronger effect = lower value.
Experiment [11] in a line: SU-DIPG-VI glioma cell viability, MIPE4.0 library, CellTiter-Glo luminescence, qHTS (AID 1347066; cut-off not given, nearly all actives have AC50 up to about 30 µM;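 note: cells exposed to compound for 48 hours before readout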). The note with it: CellTiter-Glo ATP luminescence.
The nature of experiment [12]: JHH-DIPG-1 glioma cell viability, MIPE5.0 library, CellTiter-Glo luminescence, qHTS (AID 1347067; cut-off not given, nearly all actives have AC50 up to about 26 µM;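 note: cells exposed to compound for 48 hours before readout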). The note with it: JHH-DIPG-1 glioma viability, CellTiter-Glo ATP luminescence.
[13] abbreviates: stronger effect = lower value, cell number ratio, induced over uninduced.
The mark [14] stands for this setting: measured here: relative caspase fold change +Dox/-Dox.
Setting [15] is: measured here: total cells with miR-34 induction, stronger effect = lower value.
Setting [16] is: measured here: total cells without miR-34 induction.
Where [17] appears, read: MELAS cybrid survival, CellTiter-Glo 48 h, stronger effect = higher value.
Where [18] appears, read: Rieske KO mouse fibroblast survival, CellTiter-Glo 72 h.

Results filed as inconclusive are left out. The source made the active and inactive calls.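 Rule for the calls, unless noted: active = normalized viability below 100% at a tested concentration; inactive = the rest.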

In general, AC50 refers to the midpoint of the concentration-response curve, whichever way the signal moves. Broadly, the IC50 is the concentration that gives 50% inhibition. The term viability denotes a read-out of living cells in per cent, often relative to untreated cells. For `CS(=O)(=O)N1CCN(Cc2cc3nc(-c4cccc5[nH]ncc45)nc(N4CCOCC4)c3s2)CC1`, the AC50 is 1.18 µM (active) in [1]; 5.26 µM (active) in experiment [2]; 0.166 µM (active) in experiment [3]; 1.32 µM (active) in [4]; 0.661 µM (active) in [5]. In addition, the IC50 in [6] is 4.17 µM (active). The values for the fold change in experiment [7] (setting [13]) and in experiment [7] (setting [14]) were 0.864 (inactive) and 0.859, respectively. Besides, the cell count in experiment [7] (setting [15]) stood at 1360; in experiment [7] (setting [16]), 1570; in [8], 6530. In experiment [8], the SSMD was -1.97. For the same compound, the plate-normalised HSF1 focus index in [8] is 0.899 (inactive). Also, the z-score is 3.74 (active) in experiment [9] (setting [17]) and 1 in [9] (setting [18]). The viability in experiment [10] (at 0.000305 µM, OCI-C5x cells, with rucaparib 10 µM, 100% = cells with rucaparib alone) is 111% (inactive); in experiment [10] (at 0.000305 µM, OCI-C5x cells, without rucaparib) it was 127% (inactive); in [10] (at 0.000305 µM, OCI-P5x cells, with rucaparib 20 µM, 100% = cells with rucaparib alone) it was 98.9% (active); in [10] (at 0.000305 µM, OCI-P5x cells, without rucaparib) it was 94.9% (active); in [10] (at 0.00122 µM, OCI-C5x cells, with rucaparib 10 µM, 100% = cells with rucaparib alone) it was 121% (inactive); in experiment [10] (at 0.00122 µM, OCI-C5x cells, without rucaparib), 119% (inactive). For the same compound, the viability in experiment [10] (at 0.00122 µM, OCI-P5x cells, with rucaparib 20 µM, 100% = cells with rucaparib alone) was 98.2% (active); in experiment [10] (at 0.00122 µM, OCI-P5x cells, without rucaparib) it was 92.1% (active); in [10] (at 0.00488 µM, OCI-C5x cells, with rucaparib 10 µM, 100% = cells with rucaparib alone), 109% (inactive); in [10] (at 0.00488 µM, OCI-C5x cells, without rucaparib), 120% (inactive); in [10] (at 0.00488 µM, OCI-P5x cells, with rucaparib 20 µM, 100% = cells with rucaparib alone), 94.4% (active); in [10] (at 0.00488 µM, OCI-P5x cells, without rucaparib), 93.2% (active). Also, the viability in experiment [10] (at 0.0195 µM, OCI-C5x cells, with rucaparib 10 µM, 100% = cells with rucaparib alone) was 111% (inactive); in experiment [10] (at 0.0195 µM, OCI-C5x cells, without rucaparib), 118% (inactive); in experiment [10] (at 0.0195 µM, OCI-P5x cells, with rucaparib 20 µM, 100% = cells with rucaparib alone), 96.3% (active); in experiment [10] (at 0.0195 µM, OCI-P5x cells, without rucaparib), 87.5% (active); in experiment [10] (at 0.0781 µM, OCI-C5x cells, with rucaparib 10 µM, 100% = cells with rucaparib alone), 114% (inactive); in [10] (at 0.0781 µM, OCI-C5x cells, without rucaparib), 108% (inactive). Also, the viability is 92.7% (active) in experiment [10] (at 0.0781 µM, OCI-P5x cells, with rucaparib 20 µM, 100% = cells with rucaparib alone); 88.1% (active) in experiment [10] (at 0.0781 µM, OCI-P5x cells, without rucaparib); 105% (inactive) in experiment [10] (at 0.313 µM, OCI-C5x cells, with rucaparib 10 µM, 100% = cells with rucaparib alone); 107% (inactive) in [10] (at 0.313 µM, OCI-C5x cells, without rucaparib); 72.6% (active) in experiment [10] (at 0.313 µM, OCI-P5x cells, with rucaparib 20 µM, 100% = cells with rucaparib alone); 78.2% (active) in experiment [10] (at 0.313 µM, OCI-P5x cells, without rucaparib). The viability in experiment [10] (at 1.25 µM, OCI-C5x cells, with rucaparib 10 µM, 100% = cells with rucaparib alone) is 125% (inactive); in experiment [10] (at 1.25 µM, OCI-C5x cells, without rucaparib) it was 123% (inactive); in [10] (at 1.25 µM, OCI-P5x cells, with rucaparib 20 µM, 100% = cells with rucaparib alone), 82.3% (active); in experiment [10] (at 1.25 µM, OCI-P5x cells, without rucaparib), 82.1% (active); in experiment [10] (at 5 µM, OCI-C5x cells, with rucaparib 10 µM, 100% = cells with rucaparib alone) it was 114% (inactive); in [10] (at 5 µM, OCI-C5x cells, without rucaparib), 120% (inactive). Moreover, the viability in [10] (at 5 µM, OCI-P5x cells, with rucaparib 20 µM, 100% = cells with rucaparib alone) was 54.2% (active); in experiment [10] (at 5 µM, OCI-P5x cells, without rucaparib) it was 70.8% (active).
Take `CN[C@@H](C)C(=O)N[C@H]1CN(C(=O)CC(C)C)CC[C@H]2CC[C@@H](C(=O)NC(c3ccccc3)c3ccccc3)N2C1=O`: the compound was called inactive in [1], in [2], in experiment [5], in experiment [11], in experiment [12] and in [6]. Further, the SSMD in [8] turned out to be 2.71. The cell count in [8] came out at 7260. Further, the plate-normalised HSF1 focus index in experiment [8] was 1.1 (inactive).
Turning to `Cn1c(Nc2ccc(C(F)(F)F)cc2)nc2cc(Oc3ccnc(-c4ncc(C(F)(F)F)[nH]4)c3)ccc21`, the concentration at half-maximal activity (AC50) is 5.25 µM (active) in experiment [1]; 16.6 µM (active) in experiment [2]; 0.132 µM (active) in experiment [3]; 0.372 µM (active) in [5]; 3.32 µM (active) in [11]; 2.63 µM (active) in experiment [12]. Further, the fold change in [7] (setting [13]) is 0.96 (inactive); in experiment [7] (setting [14]), 0.95. For the same compound, the results for the cell count in experiment [7] (setting [15]) and in [7] (setting [16]) were 2230 and 2330, respectively. Further, the z-score in experiment [9] (setting [17]) is 0.723 (inactive); in [9] (setting [18]), 0.357.

These data come from PubChem BioAssay.
